Each structure is given as a SMILES string. The campaign covered roughly 220,000 compounds. About 910 (0.41%) were called active. Only a selection was taken, and actives are over-represented in it overall. Potency and affinity values are given separately. Values without a mark were called inactive.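 The calls were made as follows: active = primary inhibition above the hit cutoff, then over 50% inhibition at one or more dose response concentrations (cut at about 23% in these data, passing the limit was not always enough); inconclusive = conflicting primary data, or primary hits not chosen for dose response; inactive = low primary inhibition, or under 50% at every dose.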

Sequence of Aminopeptidase N (Plasmodium falciparum (isolate 3D7)) (O96935 whole entry, looked up): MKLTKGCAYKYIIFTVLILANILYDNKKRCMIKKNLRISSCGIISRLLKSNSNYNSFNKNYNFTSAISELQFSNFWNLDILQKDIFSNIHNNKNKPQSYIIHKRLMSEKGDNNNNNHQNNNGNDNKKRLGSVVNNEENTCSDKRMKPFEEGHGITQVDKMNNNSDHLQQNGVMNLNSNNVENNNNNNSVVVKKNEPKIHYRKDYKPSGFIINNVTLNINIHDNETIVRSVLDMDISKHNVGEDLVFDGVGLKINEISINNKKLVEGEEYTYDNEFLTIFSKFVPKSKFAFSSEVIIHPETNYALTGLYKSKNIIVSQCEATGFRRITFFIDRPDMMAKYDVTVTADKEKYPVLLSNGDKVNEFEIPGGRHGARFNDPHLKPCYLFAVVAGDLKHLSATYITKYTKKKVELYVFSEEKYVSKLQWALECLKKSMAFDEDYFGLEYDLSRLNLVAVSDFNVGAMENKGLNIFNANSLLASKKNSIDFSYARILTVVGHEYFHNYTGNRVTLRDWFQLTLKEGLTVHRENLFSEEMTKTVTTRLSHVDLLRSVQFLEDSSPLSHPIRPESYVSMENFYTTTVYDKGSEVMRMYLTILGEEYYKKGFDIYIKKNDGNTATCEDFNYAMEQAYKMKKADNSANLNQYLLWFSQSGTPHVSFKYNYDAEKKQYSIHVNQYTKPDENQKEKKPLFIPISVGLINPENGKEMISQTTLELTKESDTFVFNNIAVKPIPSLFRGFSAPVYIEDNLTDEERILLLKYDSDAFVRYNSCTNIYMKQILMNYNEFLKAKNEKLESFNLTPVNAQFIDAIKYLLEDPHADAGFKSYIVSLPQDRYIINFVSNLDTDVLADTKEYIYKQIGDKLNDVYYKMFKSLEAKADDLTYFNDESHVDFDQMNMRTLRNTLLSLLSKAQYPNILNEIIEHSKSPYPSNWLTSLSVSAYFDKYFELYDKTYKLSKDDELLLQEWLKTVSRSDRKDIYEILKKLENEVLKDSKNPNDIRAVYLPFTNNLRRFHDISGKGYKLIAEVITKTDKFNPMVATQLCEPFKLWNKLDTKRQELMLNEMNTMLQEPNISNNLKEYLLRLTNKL

This test addresses Aminopeptidase N (Plasmodium falciparum (isolate 3D7)) (UniProt O96935). Kind of test: P. falciparum M1AAP inhibitors, biochemical, fluorogenic H-Leu-NHMec substrate, 1536-well (AID 1445).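 Also: plate controls were DMSO full reaction for no effect and no enzyme background for full effect.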 The settings on record: recombinant M1AAP, H-Leu-NHMec fluorogenic kinetic assay; at 30 µM, stronger effect = higher value unless noted.
The term inhibition denotes the change of the read-out against control, counted positive when it falls. With `O=S(=O)(c1ccc(Cl)cc1)N(CCCN1CCOCC1)Cc1cccs1`, the inhibition is 2.6%.

`CCC(C)Sc1nc2c(c(=O)n1C)SC(C)C2` (stereo not given): the inhibition was 23.5% (active).

`CCOC(CCn1c(SCC(=O)Nc2cc(C)on2)nc2ccccc2c1=O)OCC`: the inhibition was 4.19%.

Regarding `O=S(=O)(c1ccc(F)cc1)N1CCN=C1SCc1cccnc1`, the inhibition was 0.03%.

`COc1cc(/C=N/N2C(=O)CSC2=S)ccc1O`: the inhibition is 20.3%.

With `Cn1c(CNc2ccccc2O)nc2ccccc21`, the inhibition is 25% (active).

Consider `O=C(CSc1nc(-c2cccs2)cc(C(F)(F)F)n1)NCc1ccco1`, for which the inhibition was 8.47%.

Consider `O=C1C2=C(c3ccccc31)[N+](=O)[C@@H]1CCCC[C@@H]1N2[O-]`, for which the inhibition was 8.78%.

For `CC(C)(C)n1nnnc1C(c1cccs1)N1CCN(Cc2ccc3c(c2)OCO3)CC1` (stereo not given), the inhibition is 3.23%.

`CCN(CC)c1ccc(/C=C2/C(=O)N(c3ccc([N+](=O)[O-])cc3)N=C2N2CCOCC2)cc1`: the inhibition is -6.76%.

On to `CC1CN(C(=O)c2cc(S(=O)(=O)N3CCCC3)c(Cl)cc2Cl)CC(C)O1` (stereo not given), for which the inhibition is -2.85%.

Take `Cc1ccc(C(=O)NCCN2CCNC2=O)cc1`: the inhibition was -8.25%.

`COc1cc(/C=C(\C#N)C(N)=O)ccc1OS(=O)(=O)c1ccc(C)cc1`: the inhibition is 12.9%.

For `CSc1nnc(-c2cc(-c3ccc(C)cc3)nc3ccccc23)o1`, the inhibition was -2.26%.

As to `Cc1ccc(-n2c(P(C)(=O)O)nc3ccccc32)cc1`, the inhibition is -0.56%.

In the case of `CCOC(=O)c1coc(CNC(=O)c2c(C)oc3c2CCCC3)c1`, the inhibition was 4.14%.

With `COC(=O)c1ccc(-c2ccc(/C=N/N3C(=O)C4C5C=CC(C6CC56)C4C3=O)o2)cc1` (stereo not given), the inhibition was 4.36%.

Regarding `C=CCn1c(N)cc(=O)nc1SCC(=O)NC(C)c1ccccc1` (stereo not given), the inhibition is -2.4%.

In the case of `Oc1c(Br)cc2oc3c(c2c1CNCc1ccccc1)CCCC3`, the inhibition is 33.9% (active).

Take `Cc1ccc(-c2cc3ncc(C#N)c(N)n3n2)cc1`: the inhibition is 6.77%.

Turning to `Cc1nc2ccccc2c2oc(C(=O)N3CCC(N4CCCCC4)CC3)cc12`, the inhibition was -1.44%.

Consider `FC(F)C(F)(F)C1=CC(c2cccs2)=NCCN1`, for which the inhibition was 6.95%.

Consider `O=C(c1ccc2c(=O)n3c(nc2c1)CCCCC3)N1CCN(c2ccccc2)CC1`, for which the inhibition was 7.74%.

Take `CCOC(=O)C(NC(=O)C1CCCN1C(=O)OCc1ccccc1)C(=O)OCC` (stereo not given): the inhibition is -8.77%.

On to `CC(=O)c1ccc(OCc2cc([N+](=O)[O-])cc3c2OCOC3)cc1`, for which the inhibition is 0.98%.

(Values after PubChem BioAssay AID1445 (SRMLSC, 2008).)
